We go through eleven compounds from ChEMBL document CHEMBL3988442, “University of Dundee, Small-Polar-MMV Screening Library” (2021).

For some of these results: Potency and affinity values are given separately.

Holding throughout (parameters): scale not given: direction of the effect not stated beside the values
Test [1] has as its target Protein translocase subunit SecA (Escherichia coli (strain K12)) (UniProt P10408). Kind of test: Assay to Identify E. coli SecA ATPase Inhibitors. Format: functional. As to conditions: 30 µM.
Test [2] concerns the target T1, Ubiquitin-activating enzyme e1, putative (Leishmania donovani (strain BPK282A1)) (UniProt E9BSI1).
T1 sequence (whole entry): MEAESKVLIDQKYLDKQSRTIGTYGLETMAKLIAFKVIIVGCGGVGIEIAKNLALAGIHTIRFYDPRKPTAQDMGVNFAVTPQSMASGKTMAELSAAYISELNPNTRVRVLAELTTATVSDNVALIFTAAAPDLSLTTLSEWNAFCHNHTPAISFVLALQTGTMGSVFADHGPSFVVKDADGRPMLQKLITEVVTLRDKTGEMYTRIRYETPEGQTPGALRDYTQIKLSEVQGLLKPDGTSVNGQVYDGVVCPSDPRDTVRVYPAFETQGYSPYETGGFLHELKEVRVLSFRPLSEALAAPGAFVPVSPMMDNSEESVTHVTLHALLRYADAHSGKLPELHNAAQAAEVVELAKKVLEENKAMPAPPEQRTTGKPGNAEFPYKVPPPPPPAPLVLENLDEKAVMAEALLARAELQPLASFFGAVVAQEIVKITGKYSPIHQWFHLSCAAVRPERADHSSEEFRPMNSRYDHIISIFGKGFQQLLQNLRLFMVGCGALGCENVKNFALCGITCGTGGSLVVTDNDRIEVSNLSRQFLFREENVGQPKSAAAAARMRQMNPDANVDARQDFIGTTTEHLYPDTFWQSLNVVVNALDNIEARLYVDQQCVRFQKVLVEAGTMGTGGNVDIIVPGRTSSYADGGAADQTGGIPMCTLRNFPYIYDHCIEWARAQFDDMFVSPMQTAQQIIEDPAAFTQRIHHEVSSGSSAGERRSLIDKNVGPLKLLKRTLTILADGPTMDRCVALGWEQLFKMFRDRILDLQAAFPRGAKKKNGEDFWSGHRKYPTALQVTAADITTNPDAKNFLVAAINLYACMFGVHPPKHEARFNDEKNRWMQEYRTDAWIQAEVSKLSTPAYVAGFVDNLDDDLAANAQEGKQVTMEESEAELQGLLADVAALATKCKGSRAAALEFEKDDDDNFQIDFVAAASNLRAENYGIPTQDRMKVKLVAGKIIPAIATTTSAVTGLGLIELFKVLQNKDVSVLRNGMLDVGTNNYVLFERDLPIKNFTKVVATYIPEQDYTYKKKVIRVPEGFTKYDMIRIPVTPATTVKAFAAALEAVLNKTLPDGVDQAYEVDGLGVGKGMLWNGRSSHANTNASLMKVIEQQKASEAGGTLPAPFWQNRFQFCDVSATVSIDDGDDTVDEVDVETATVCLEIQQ
Kind of test: Leishmania donovani Ubiquitin Activating Enzyme (LdE1). Format: functional. As to conditions: 30 µM.

The target in test [3] is AMP-activated protein kinase, AMPK (Homo sapiens) (UniProt P54646+O43741+P54619+Q9UGJ0+Q9Y478+Q13131+Q9UGI9). Briefly: AMP-dependent Kinase enzyme assay. An in vitro enzyme assay that detects ADP turnover that is directly proportional to AMPK activity. This uses naive AMPK that is activated during the assay with MK-8722. The class given is functional. As to conditions: 30 µM.

Test [4] addresses Sialic acid-binding Ig-like lectin 9 (Homo sapiens) (UniProt Q9Y336). Kind of test: Hs-Siglec9 ALPHAscreen SOP 20170721. As to conditions: 10 µM.
For test [5], the system named is Trypanosoma cruzi. Kind of test: Trypanosoma cruzi phosphomannomutase and mannose-1-phosphate guanylyltransferase assay. Format: functional. Particulars: 10 µM.
The target in test [6] is T2, Arginase-2, mitochondrial (Homo sapiens) (UniProt P78540).
T2 sequence (whole entry): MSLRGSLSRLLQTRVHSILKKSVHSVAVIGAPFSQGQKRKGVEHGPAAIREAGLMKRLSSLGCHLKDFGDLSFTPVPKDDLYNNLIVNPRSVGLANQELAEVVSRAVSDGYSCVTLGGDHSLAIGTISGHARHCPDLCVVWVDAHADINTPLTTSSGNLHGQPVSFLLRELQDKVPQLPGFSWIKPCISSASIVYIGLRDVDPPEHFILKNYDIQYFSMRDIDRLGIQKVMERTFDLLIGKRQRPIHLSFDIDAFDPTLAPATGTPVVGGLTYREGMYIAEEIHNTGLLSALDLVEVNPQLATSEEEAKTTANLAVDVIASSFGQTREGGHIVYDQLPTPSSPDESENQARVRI
Kind of test: in vitro enzyme assay to detect the production of urea directly proportional to the activity of Arginase II. Note: in the data most compounds retested in dose-response had high values. Format: functional. Particulars: 33.3 µM.

For test [7], the target named is T3, Proteasome subunit beta (Trypanosoma cruzi) (UniProt O96673).
T3 sequence (whole entry): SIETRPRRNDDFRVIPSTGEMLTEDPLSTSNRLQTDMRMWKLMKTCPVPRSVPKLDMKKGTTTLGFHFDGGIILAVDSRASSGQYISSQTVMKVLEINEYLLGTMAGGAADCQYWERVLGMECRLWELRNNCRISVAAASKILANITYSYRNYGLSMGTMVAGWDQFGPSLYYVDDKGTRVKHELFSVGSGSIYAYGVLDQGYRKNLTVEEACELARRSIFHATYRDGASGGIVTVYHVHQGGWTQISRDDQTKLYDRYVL
Kind of test: Trypanosoma cruzi proteasome chymotrypsin-like activity (TcProtChymo) assay. Note: in the data most compounds retested in dose-response had high values. The class given is functional. As to conditions: 9.37 µM.

For test [8], the species on record is Homo sapiens. Briefly: To identify inhibition of the IFN signalling (Jak-Stat) pathway via expression of an eGFP reporter gene under the control of an IFN-stimulated response element (ISRE) containing MxA promoter. The class given is functional. Particulars: 30 µM.
The target of test [9] is T4, Tyrosyl-tRNA synthetase, putative (Trypanosoma cruzi (strain CL Brener)) (UniProt Q4DSP6).
T4 sequence (whole entry): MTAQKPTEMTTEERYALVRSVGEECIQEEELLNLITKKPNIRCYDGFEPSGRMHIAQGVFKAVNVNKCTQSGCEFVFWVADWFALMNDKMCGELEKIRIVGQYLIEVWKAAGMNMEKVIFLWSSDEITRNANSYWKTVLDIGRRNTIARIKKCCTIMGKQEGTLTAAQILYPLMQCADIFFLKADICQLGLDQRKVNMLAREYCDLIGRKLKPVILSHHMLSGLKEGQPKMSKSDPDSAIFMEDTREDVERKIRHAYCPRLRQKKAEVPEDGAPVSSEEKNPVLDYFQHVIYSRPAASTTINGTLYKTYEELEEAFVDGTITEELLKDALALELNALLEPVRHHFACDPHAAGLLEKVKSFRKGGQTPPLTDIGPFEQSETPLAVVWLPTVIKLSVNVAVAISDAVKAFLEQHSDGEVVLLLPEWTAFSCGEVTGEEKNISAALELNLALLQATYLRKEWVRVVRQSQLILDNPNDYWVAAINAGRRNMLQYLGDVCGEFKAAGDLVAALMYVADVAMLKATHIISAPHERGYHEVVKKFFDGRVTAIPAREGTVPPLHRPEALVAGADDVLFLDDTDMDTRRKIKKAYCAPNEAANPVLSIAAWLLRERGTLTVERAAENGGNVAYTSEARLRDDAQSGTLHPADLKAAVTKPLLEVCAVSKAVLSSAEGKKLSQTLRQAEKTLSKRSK
Briefly: Trypanosoma cruzi tyrosyl tRNA synthetase (TcYRS) _High Tyrosine SOP. Note: in the data most compounds retested in dose-response had high values. Format: functional. Particulars: 30 µM.

The target of test [10] is T4, Tyrosyl-tRNA synthetase, putative (Trypanosoma cruzi (strain CL Brener)). Kind of test: Trypanosoma cruzi tyrosyl tRNA synthetase (TcYRS) SOP. The class given is functional. As to conditions: 30 µM.
The target of test [11] is Chromo domain-containing protein 1 (Saccharomyces cerevisiae (strain ATCC 204508 / S288c) (Baker's yeast)) (UniProt P32657). Kind of test: ScCHD-1 Enzyme Inhibition Assay. Note: in the data most compounds retested in dose-response had high values. As to conditions: 30 µM. Format: functional.
Sequence of Chromo domain-containing protein 1 (Saccharomyces cerevisiae (strain ATCC 204508 / S288c) (Baker's yeast)) (P32657 whole entry, the tested form may be a part): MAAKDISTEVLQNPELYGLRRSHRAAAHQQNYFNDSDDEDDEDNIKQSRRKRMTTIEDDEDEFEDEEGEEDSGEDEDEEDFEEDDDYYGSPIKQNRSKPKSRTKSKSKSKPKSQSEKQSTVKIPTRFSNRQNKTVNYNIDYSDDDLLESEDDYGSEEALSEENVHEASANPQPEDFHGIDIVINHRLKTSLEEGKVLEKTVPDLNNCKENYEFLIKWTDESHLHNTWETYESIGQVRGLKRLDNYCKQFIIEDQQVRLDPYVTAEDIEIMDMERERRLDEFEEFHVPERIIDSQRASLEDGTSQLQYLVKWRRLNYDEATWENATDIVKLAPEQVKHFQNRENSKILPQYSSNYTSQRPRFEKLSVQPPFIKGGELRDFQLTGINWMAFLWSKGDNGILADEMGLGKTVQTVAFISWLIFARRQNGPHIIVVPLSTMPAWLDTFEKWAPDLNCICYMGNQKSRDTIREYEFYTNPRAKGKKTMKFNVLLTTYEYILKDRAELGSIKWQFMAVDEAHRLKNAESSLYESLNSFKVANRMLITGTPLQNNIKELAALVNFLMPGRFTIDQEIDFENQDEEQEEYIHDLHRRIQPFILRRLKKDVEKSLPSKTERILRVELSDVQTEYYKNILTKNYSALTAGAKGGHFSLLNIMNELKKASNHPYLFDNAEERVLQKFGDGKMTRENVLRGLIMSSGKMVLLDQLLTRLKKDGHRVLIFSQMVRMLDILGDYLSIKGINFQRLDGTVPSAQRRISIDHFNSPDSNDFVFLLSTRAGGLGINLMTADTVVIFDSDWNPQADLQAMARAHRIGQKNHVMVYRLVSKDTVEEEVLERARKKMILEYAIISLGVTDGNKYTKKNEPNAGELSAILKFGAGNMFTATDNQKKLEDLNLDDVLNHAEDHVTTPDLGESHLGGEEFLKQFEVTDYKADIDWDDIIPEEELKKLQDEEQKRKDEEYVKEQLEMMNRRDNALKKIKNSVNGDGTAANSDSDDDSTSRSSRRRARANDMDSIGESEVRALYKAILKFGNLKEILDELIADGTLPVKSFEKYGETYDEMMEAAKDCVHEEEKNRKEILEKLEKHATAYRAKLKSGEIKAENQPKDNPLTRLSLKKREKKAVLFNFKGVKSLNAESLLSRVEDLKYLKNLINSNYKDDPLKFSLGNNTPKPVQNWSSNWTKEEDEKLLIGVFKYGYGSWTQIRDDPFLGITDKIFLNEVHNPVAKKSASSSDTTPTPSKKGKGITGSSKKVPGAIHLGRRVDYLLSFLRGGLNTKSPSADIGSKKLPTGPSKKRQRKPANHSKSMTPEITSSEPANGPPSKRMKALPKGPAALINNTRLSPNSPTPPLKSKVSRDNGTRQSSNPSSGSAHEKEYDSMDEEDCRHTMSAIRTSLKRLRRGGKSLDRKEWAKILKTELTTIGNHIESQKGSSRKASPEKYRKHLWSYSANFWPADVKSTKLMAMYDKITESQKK

Sequence of Sialic acid-binding Ig-like lectin 9 (Homo sapiens) (Q9Y336 whole entry): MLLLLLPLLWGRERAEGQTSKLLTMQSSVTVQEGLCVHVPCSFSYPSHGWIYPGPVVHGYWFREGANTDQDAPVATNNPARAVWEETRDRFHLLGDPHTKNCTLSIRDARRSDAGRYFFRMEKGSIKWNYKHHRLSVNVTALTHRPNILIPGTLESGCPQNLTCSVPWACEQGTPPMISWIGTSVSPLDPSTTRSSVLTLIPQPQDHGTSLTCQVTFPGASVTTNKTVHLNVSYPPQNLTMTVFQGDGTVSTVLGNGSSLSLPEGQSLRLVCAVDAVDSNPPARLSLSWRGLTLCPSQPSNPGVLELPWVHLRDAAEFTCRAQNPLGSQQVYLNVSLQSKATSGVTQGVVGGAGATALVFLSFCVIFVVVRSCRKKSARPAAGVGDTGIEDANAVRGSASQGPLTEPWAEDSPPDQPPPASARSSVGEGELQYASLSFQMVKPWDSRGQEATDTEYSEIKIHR
Sequence of Protein translocase subunit SecA (Escherichia coli (strain K12)) (P10408 whole entry): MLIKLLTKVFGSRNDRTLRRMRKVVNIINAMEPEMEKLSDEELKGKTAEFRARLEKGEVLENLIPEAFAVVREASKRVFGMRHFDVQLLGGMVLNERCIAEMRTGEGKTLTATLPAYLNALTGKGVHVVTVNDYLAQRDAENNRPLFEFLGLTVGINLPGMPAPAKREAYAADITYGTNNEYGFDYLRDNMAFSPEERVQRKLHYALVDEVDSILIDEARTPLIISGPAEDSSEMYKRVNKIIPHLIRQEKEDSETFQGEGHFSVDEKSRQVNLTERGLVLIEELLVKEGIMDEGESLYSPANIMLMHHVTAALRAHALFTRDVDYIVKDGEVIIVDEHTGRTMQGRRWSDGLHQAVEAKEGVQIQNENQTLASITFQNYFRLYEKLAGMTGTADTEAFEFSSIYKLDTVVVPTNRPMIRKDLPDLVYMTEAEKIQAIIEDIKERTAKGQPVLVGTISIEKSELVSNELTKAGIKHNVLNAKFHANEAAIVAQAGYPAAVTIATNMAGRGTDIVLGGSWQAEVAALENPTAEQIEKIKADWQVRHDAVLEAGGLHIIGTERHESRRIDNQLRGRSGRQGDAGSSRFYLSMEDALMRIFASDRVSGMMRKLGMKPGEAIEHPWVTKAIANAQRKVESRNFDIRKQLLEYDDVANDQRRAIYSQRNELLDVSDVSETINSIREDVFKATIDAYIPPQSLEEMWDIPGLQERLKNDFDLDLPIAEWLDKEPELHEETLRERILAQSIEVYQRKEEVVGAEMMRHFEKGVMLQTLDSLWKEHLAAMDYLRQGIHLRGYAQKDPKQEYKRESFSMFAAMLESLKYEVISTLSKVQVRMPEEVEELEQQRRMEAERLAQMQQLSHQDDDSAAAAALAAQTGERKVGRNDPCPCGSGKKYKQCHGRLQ

As to `O=C(CN1CCCC1Cn1cncn1)NC(C1CC1)C1CC1` (stereo unspecified), the Percent Effect in test [1] was -1.42%; in [2] it was -1.39%; in test [3], 2.21%; in test [4] it was -0.594%; in test [5], 2.04%; in test [6], 1.32%. For the same compound, the Percent Effect was 10.9% in test [7]; -11.5% in test [8]; 3.16% in test [9]; 0% in test [10]; -1.96% in test [11].

With `O=S(=O)(NCC1CCN(c2ccccn2)CC1)c1ccccc1F`, the Percent Effect in [1] is -1.81%; in test [2], 23.4%; in [3], 0.655%; in test [4], -16.3%; in test [5], 3.25%; in test [6], -5.81%. For the same compound, the Percent Effect in test [7] was 12%; in [8], 14.5%; in test [9] it was 2.12%; in test [10] it was 14.1%; in test [11] it was -12.6%.

As to `O=C(c1ccccc1OCC1CC1)N1CCCC(n2ccnc2)C1` (stereo unspecified), the Percent Effect in test [1] is 1.84%; in test [2] it was 1.27%; in [3] it was 11.2%; in test [4] it was -0.0308%; in test [5] it was 3.18%; in test [6], 5.81%. Besides, the Percent Effect in [7] was 10.3%; in [8], -14%; in test [9] it was 2.08%; in test [10] it was 7.59%; in test [11], -6.24%.

As for `CC(COc1ccccc1)NCc1nc(-c2cccnc2)no1` (stereo unspecified), the Percent Effect in [1] is -2.6%; in test [2], 6.94%; in [3], -4.69%; in test [4], 0.164%; in test [5], 1.85%; in test [6], 3.09%. The Percent Effect in test [7] was 6.14%; in [8], 5.92%; in test [9] it was 3.16%; in test [10], 10.3%; in test [11], -2.08%.

For `CC(C)OCc1ccc(CNC(=O)CC(F)(F)F)cc1`, the Percent Effect in [1] is -5.75%; in test [2], 21.1%; in [3], -5.14%; in test [4], -0.714%; in [5], 3.83%; in test [6], 0.719%. For the same compound, the Percent Effect in test [7] was 3.98%; in test [8], 6.56%; in test [9], 8.37%; in test [10], 23.5%; in [11] it was -9.86%.

For the compound `O=c1cc(CN2CCCC2)nc2n1CCCN(Cc1ccsc1)C2`, the Percent Effect is -0.492% in [1]; 17.3% in test [2]; 3.4% in [3]; 2.2% in test [4]; -1.57% in test [5]; -9.68% in test [6]. Further, the Percent Effect in [7] was 14.4%; in [8] it was -8.49%; in test [9], 4.23%; in test [10] it was 7.69%; in [11] it was -10.8%.

With `COC(=O)c1ccc(C(=O)NS(=O)(=O)c2cncc(Br)c2)cc1`, the Percent Effect in test [1] was -4.86%; in test [2], 0%; in [3], 0.578%; in [4], 3.83%; in [5] it was -2.9%; in test [6], -0.952%. The Percent Effect was 15.7% in test [7]; 26.4% in test [8]; -0.529% in [9]; 2.44% in test [10]; -0.393% in test [11].

Take `Cc1nc(CN(Cc2ccccc2)C2CCS(=O)(=O)C2)oc1C` (stereo unspecified): the Percent Effect in test [1] was -2.4%; in [2] it was 15.8%; in [3] it was -3.46%; in [4], 2.71%; in test [5], 5.32%; in test [6], -1.08%. Moreover, the Percent Effect was 10.4% in test [7]; -8.35% in test [8]; 7.39% in [9]; 23.5% in [10]; -6.72% in test [11].

For `c1ccc(-c2noc(CNC3CCc4ncnn4C3)n2)nc1` (stereo unspecified), the Percent Effect in test [1] is -2.18%; in [2] it was -5.41%; in test [3], -0.412%; in test [4] it was 1.92%; in test [5], -4.74%; in test [6], 1.66%. For the same compound, the Percent Effect in test [7] was -5.57%; in test [8] it was 6.37%; in test [9] it was 2.97%; in [10], 1.22%; in [11], -1.02%.

For `COc1cccc(COCC(=O)N2CCCC(c3cc(C)[nH]n3)C2)c1` (stereo unspecified), the Percent Effect in test [1] was -3.58%; in test [2] it was 13.5%; in [3], -9.62%; in [4], 3.3%; in test [5] it was -2.92%; in test [6] it was -0.401%. For the same compound, the Percent Effect in test [7] is 2.7%; in [8] it was 10.1%; in test [9] it was 11.3%; in test [10], 16.1%; in [11], -4.89%.

Regarding `CC(C)(C)c1n[nH]c(C2CN(C(=O)c3cc(C4CC4)on3)CCO2)n1` (stereo unspecified), the Percent Effect in test [1] is -2.82%; in test [2], 7.89%; in [3] it was 1.22%; in test [4], -5.79%; in [5], 5.55%; in test [6] it was -8.28%. The Percent Effect in [7] is -4.7%; in test [8], 0.97%; in test [9], 1.06%; in test [10], 5.2%; in test [11] it was -10.8%.
